# Most compounds without a hit are left out; they make up all but 7.5% or so of the library.
# ELG1 genotoxic – induces genotoxicity in HEK293T cells with luciferase-tagged ELG1. HEK293T ELG1-luciferase reporter, luminescence, 16 h. Potency, µM (doses to about 46 µM), usual class: activators. 330,000 compounds, 1.3% hits. AID 504466; note: nearly all actives have a fitted effect of over 60% in size
#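 Cells (2,000/well) expressing the ELG1-luciferase fusion are dosed by pin tool and kept 16 hr at 37 °C, 5% CO2. Signal comes from ONE-Glo luciferase reagent after 30 min at room temperature.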
# KinaseGlo FLuc – blocks Kinase-Glo luciferase, a counter-screen artifact | Q27757 | Kinase-Glo luciferase, ATP luminescence, 8 min | Potency, µM (highest dose often 38.3 µM), hits mostly inhibitors | 200,000 compounds, 0.28% hits | AID 1379; note: nearly all actives have a fitted effect of over 60% in size
#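 Luminescence was the read-out, taken after 8-minute incubation at ambient temperature. Luciferase turned over luciferin with 10 uM ATP in imidazole pH 7.2 buffer containing KCl, MgCl2, Tween 20 and BSA.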
# FLuc counter – counter-screen for miR-21 project: firefly luciferase inhibitors or activators; Potency, µM (doses to about 57.5 µM), actives largely listed as inhibitors; 360,000 compounds, 6.9% hits; purified FLuc, Km substrates, luminescence inhibition; note: nearly all actives have a fitted effect of over 55% in size
# Target sequence (P08659 whole entry, looked up): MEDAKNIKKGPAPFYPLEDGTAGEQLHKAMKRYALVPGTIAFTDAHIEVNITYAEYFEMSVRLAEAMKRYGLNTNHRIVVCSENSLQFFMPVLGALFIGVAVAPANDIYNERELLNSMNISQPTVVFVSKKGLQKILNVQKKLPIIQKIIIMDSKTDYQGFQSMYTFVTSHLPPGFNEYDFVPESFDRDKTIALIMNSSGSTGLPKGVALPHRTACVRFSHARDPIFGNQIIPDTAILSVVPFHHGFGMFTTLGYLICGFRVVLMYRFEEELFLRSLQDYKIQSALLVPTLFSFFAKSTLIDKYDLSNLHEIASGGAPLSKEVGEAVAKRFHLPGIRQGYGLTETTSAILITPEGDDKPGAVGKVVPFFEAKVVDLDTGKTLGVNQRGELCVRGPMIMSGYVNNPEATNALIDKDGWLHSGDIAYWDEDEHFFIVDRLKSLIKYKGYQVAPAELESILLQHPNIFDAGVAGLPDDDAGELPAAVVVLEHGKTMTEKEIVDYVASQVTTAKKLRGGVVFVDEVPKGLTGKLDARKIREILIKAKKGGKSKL
#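 Purified P. pyralis luciferase, 10 nM final, with Km-level 10 uM D-luciferin and 10 uM ATP in 50 mM Tris acetate pH 7.5, 10 mM Mg acetate, 0.01% Tween-20, 0.05% BSA; 6-point qHTS titration about 60 µM downward; luminescence read.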
# Rab9 promoter act – activates the Rab9 promoter; Huh7 Rab9 promoter-luciferase reporter, luminescence, 24 h; AID 485297; Potency, µM (titrated, usually from 9.22 µM), hits mostly activators; 320,000 compounds, 2.8% hits; note: nearly all actives have a fitted effect of over 60% in size
#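 Quantitative HTS format; Huh7 Rab9-luciferase reporter cells (1500/well) receive compound 2 h post-plating, incubate 24 h at 37 °C, then get luciferase reagent for 10 min before luminescence reading.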
# NPC1 promoter act – activates the NPC1 promoter | Huh7 NPC1 promoter luciferase reporter, 24 h | Potency, µM (top dose mostly 9.22 µM), usual class: activators | 320,000 compounds, 2.4% hits | AID 485313; note: nearly all actives have a fitted effect of over 60% in size
#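 Stably transfected Huh7 (NPC1 promoter→luciferase), 1500 cells/well in Opti-MEM + 10% FBS, 2 h settle, then compound 24 h at 37 °C. Luminescence after 10 min with Amplite reagent.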
# SMN2 splice enh – increases expression of the SMN2 splice variant. HEK293 SMN2-luciferase splicing reporter, luminescence, 30-36 h. Potency, µM (titrated, usually from 46.1 µM), most hits filed as activators. 210,000 compounds, 2.8% hits. AID 1458; note: nearly all actives have a fitted effect of over 55% in size
#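 HEK293 cells carry an SMN2 minigene-luciferase reporter in which exon 7 inclusion puts luciferase in frame. Cells were seeded at 2000 cells/well, attached for 10-12 hours, then exposed to compounds for 30-36 hours at 37C before ONE-Glo luminescence.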
# Numbers stand for hits; - = inactive; ? = inconclusive; . = no result given; [ ] = remark or other dose. Calls come from the whole dose curve; as a rule, active = well fitted curve in the direction sought with a large enough effect; inconclusive = small, poorly fitted or top-dose-only effect, or another doubt; inactive = no such curve, though single readings can be large; an effect the other way counts as inactive or inconclusive.
SMILES,ELG1 genotoxic,KinaseGlo FLuc,FLuc counter,Rab9 promoter act,NPC1 promoter act,SMN2 splice enh
Cc1cc(C)c2cc(C(=O)Nc3ccccc3)[nH]c2c1,?,.,?,3.2µM,4.5µM,.
O=C(Cc1ccc(F)cc1)Nc1nnc(SCC(=O)NC2CCCC2)s1,?,-,-,-,-,-
Cc1ccc(-c2noc(CN3CCCCC3)n2)cc1,13µM,-,19µM,?,?,?
CCOc1cccc(-c2cc(C(=O)N/N=C/c3cccc(OC)c3O)[nH]n2)c1,.,-,.,.,.,.
CCOC(=O)c1c(S(=O)(=O)N2CCC(C(=O)N3CCN(c4ccc(F)cc4)CC3)CC2)c(C)n(C)c1C,.,.,-,.,.,.
COc1ccc(C2CC(c3ccccc3)=NN2C(=O)COC(=O)/C=C/c2ccc(O)c(OC)c2)cc1 (stereo not drawn),-,.,-,-,-,.
Cc1cccn2c(=O)c(C(=O)NCCc3ccc(Cl)cc3)cnc12,.,.,13µM,.,.,.
Cc1csc(NC(=O)c2cccn2C)n1,?,?,8.49µM,2.24µM,3.55µM,15.8µM
CCn1cnc2cc(NCc3ccc(Cl)cc3)ccc21,?,.,10.7µM,2.51µM,2.82µM,.
C/C(=N/NC(=O)c1ccco1)c1ccc(NC(=O)c2ccc(F)cc2)cc1,-,-,?,?,-,16µM
CCCN1CCN(CCNC(=O)Nc2cc(C)ccc2C)CC1,-,.,-,-,-,.
CC(C)C(=O)Nc1nnc(CCc2ccccc2)s1,-,.,-,-,-,.
COc1cc(/C=C/C2=NNC(=O)CC2)cc(OC)c1OC,?,.,-,-,-,.
COc1ccc(OC)c(CCNC(=O)c2ccc(CS(=O)Cc3ccc(Cl)cc3)o2)c1 (stereo not drawn),-,.,-,-,-,.
Cc1cc(C(=O)N/N=C/c2c[nH]c3ccccc23)cs1,-,-,15µM,-,-,?
CCCCOC(=O)/C(C#N)=C/c1ccc(-c2ccc(Br)cc2)o1,.,.,-,.,.,-
O=C(c1cc2ccccc2o1)c1cccs1,-,-,10.7µM,2.82µM,3.55µM,?
CCOc1ccc(NC(=O)c2ccc(-c3cccc(Cl)c3C)o2)cc1,.,.,-,.,.,-
CN(C)c1ccc(N2C(=NC(=O)COc3ccccc3)SC3CS(=O)(=O)CC32)cc1 (stereo not drawn),-,.,-,-,-,.
CCOc1ccc(/C=N/NC(=O)c2cc3c(OC)cccc3[nH]2)cc1,-,.,?,-,-,.
CCCOc1ccc(/C=N/Nc2ccc(C(=O)O)cc2)c(OCCC)c1,?,-,5.4µM,?,-,-
CC(C)(C)c1ccc(NC(=O)c2c(F)cccc2Cl)cc1,-,.,17µM,?,-,.
COc1cccc(NC(=O)c2cccc(C)c2[N+](=O)[O-])c1,?,-,19µM,?,-,?
C/C(=N\NC(=O)c1ccc(Br)cc1)c1cccnc1,?,.,13µM,?,-,.
Cc1ccccc1C(=O)Nc1cccc(C(=O)N/N=C/c2cc(Cl)cc([N+](=O)[O-])c2O)c1,-,.,21µM,-,-,.
SMILES,ELG1 genotoxic,KinaseGlo FLuc,FLuc counter,Rab9 promoter act,NPC1 promoter act,SMN2 splice enh
Cc1ccc(OCCCn2c(CO)nc3ccccc32)cc1,-,-,-[2.3 µM],?,-,?
CC(=O)Nc1ccc(NC(=O)CSc2ccc(-c3ccc(-n4ccnc4)cc3)nn2)cc1,-,.,?,-,-,.
CC[C@H](C)C(=O)O[C@H]1CCC=C2C=C[C@H](C)[C@H](CC[C@@H]3C[C@H](O)CC(=O)O3)C21 (stereo partly drawn),.,-,.,.,.,?
CCCc1nnc(NC(=S)Nc2ccccc2)s1,?,-,?,2.5µM,?,?
N/C(=N\N=C\c1ccc(Br)o1)c1nonc1N,?,.,12µM,1.26µM,2.51µM,.
CN(C)S(=O)(=O)c1cccc(NC(=O)COC(=O)/C=C/c2ccc([N+](=O)[O-])cc2)c1,-,-,-,-,-,-
CCOc1ccc2nc(N3C(=O)/C(=C/c4ccccc4)NC3=S)sc2c1,?,.,6µM,?,?,.
CC(=O)Nc1ccc(-c2csc(-c3cccnc3)n2)cc1,6.5µM,.,7.6µM,?,2.8µM,.
CCc1ccc(NC(=O)C2CCN(c3nn4c(=O)cc(C)nc4s3)CC2)cc1,.,.,-,.,.,-
COC(=O)Cc1csc(Nc2ccccc2Cl)n1,?,-,19µM,3.5µM,?,?
COCCN(CCOC)c1nc(-c2ccc(C)cc2)nc2ccccc12,-,.,13.5µM,-,-,.
COc1ccc(-c2nc(C)c(CCNC(=O)c3cccs3)s2)cc1OC,.,.,17µM,.,.,.

# Screening data (PubChem)
